# Screens as filed in PubChem BioAssay.
# Many of the other results were omitted from the sample, so hits are more common in it than they were.
# Methyltransferases – Primary Screen for Target Class Profiling of Small Molecule Inhibitors of Methyltransferases; calls only at 40 µM; purified enzyme, MTase-Glo SAH luminescence; hits give low values; 3.9% of 25,000 active; AID 1745853, 2022; call rule not given here
#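 Each enzyme was reacted with SAM and its substrate, with compounds tested once at 40 uM; SAH formed was read by MTase-Glo luminescence.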
# * = called active by the depositor; i = inactive; + = active, no number. % is set by controls: 0 for no effect and ±100 for the full control effect.
SMILES,Methyltransferases
Cc1cnc(CC2CCCN(S(=O)(=O)c3ccccc3)C2)n1CC1CC1 (centres undefined),i
Cn1c(=O)c2ccc(C(=O)NC3CCCC3)cc2n2c(=O)n(Cc3cccc(F)c3)nc12,i
CCOC(=O)c1cc2n(n1)CC(C)(C(=O)NC1CCC(C)CC1)N(c1ccc(C)c(F)c1)C2=O (centres undefined),i
CCCNC(=O)NS(=O)(=O)c1ccc(Cl)cc1,i
CC1(C(=O)NC2CCCCCCC2)Cn2c(cc3sccc32)C(=O)N1Cc1cccs1 (centres undefined),i
CCOCCCNC(=O)C1(C)Cn2c(ccc2-c2ccco2)C(=O)N1c1ccc(C)c(C)c1 (centres undefined),i
CCOc1ccc(CCN2C(=O)c3ccc(-c4ccco4)n3CC2(C)C(=O)NCc2ccccc2)cc1OCC (centres undefined),i
COc1cc2c(Nc3ccc(Cl)c(Cl)c3F)ncnc2cc1OCC1C[C@@H]2CN(C)C[C@@H]2C1 (some centres undefined),+
COC(=O)c1cc2n(n1)CC(C)(C(=O)NC1CCC(C)CC1)N(c1ccc(C)cc1C)C2=O (centres undefined),i
CC(C)(O)C1CC=C(C(=O)OCC2OC(Oc3c(O)cc(C(=O)O)cc3O)C(O)C(O)C2O)CC1 (centres undefined),+
Cc1ccccc1Cn1nc2n(CC(C)C)c(=O)c3ccc(C(=O)NCC(C)C)cc3n2c1=O,i
CCCC1c2ccc(C)n2CCN1C(=O)Nc1cccc(C)c1C (centres undefined),i
CC(C)OCCCNC(=O)C1c2c(n(C)c3ccccc23)SCC(=O)N1Cc1ccc2c(c1)OCO2 (centres undefined),i
COc1cccc(-c2ccc(NC(=O)C3CCCN3C(=O)CNC(C)=O)cc2)c1 (centres undefined),i
COc1ccccc1CN1C(=O)c2ccc(-c3ccccc3)n2CC1(C)C(=O)NC1CCCCCC1 (centres undefined),i
COC(=O)c1ncn2c1C(=O)N(c1cccc(OC)c1)C(C)(C(=O)NCc1ccccc1OC)C2 (centres undefined),i
CC1CCC(NC(=O)C2(C)Cn3c(ccc3-c3ccccc3)C(=O)N2CC(C)c2ccccc2)CC1 (centres undefined),i
CCCCN1C(=O)c2cc(C(=O)NCc3cc(OC)ccc3OC)nn2CC1(C)C(=O)NC1CCCC1 (centres undefined),i
Cc1ccc(CN2C(=O)c3cc4ccccc4n3CC2(C)C(=O)NC2CCCCC2)cc1 (centres undefined),i
C=C1CC/C=C(/CO)C(=O)C[C@@H]2[C@@H]1C[C@@]2(C)COC(C)=O,+
CCCn1c(=O)c2ccc(C(=O)NC(C)CC)cc2n2c(=O)n(CC(=O)c3ccc(OC)cc3)nc12 (centres undefined),i
CC1CCN(S(=O)(=O)c2ccc3c(c2)oc(=O)n3CC(=O)NCCc2ccccc2)CC1,i
O=S(=O)(c1ccc(Cl)cc1)c1ccc(N2CCN(c3ccccn3)CC2)nn1,i
COc1ccccc1CNC(=O)C1(C)Cn2nc(-c3ccccc3)cc2C(=O)N1c1ccccc1F (centres undefined),i
CCOc1cc2oc(=O)cc(-c3ccccc3)c2cc1Cl,i
SMILES,Methyltransferases
Cc1cc2c(cc3n2CC(C)(C(=O)NC2CCCCCC2)N(Cc2ccc4c(c2)OCO4)C3=O)o1 (centres undefined),i
COC(=O)c1ccc2nc(C[C@@H]3C[C@@H](C(C)C)[C@H](CNC(=O)c4cccnc4)C=C3C)[nH]c2c1,i
O=C1CN(Cc2c(F)cccc2Cl)S(=O)(=O)c2ccccc2N1Cc1cccc(F)c1,i
NC(=O)C1CCN(C(=O)CCc2nnc3n(Cc4ccc(Cl)cc4)c(=O)c4ccccc4n23)CC1,i
CC(C)(C)c1cc(/C=C(\C#N)C(N)=S)cc(C(C)(C)C)c1O,+
CC(C)C[C@H](C(=O)O)c1cc(-c2ccc(C(F)(F)F)cc2)cc(-c2ccc(C(F)(F)F)cc2)c1,+
N#Cc1cccc(-c2c[nH]c3ncnc(N4CCOCC4)c23)c1,+
Cc1ccc(Nc2ccn3c(=O)n(CC(=O)Nc4cc(F)ccc4C)nc3n2)cc1,i
COc1cc(/C=C/c2cn(-c3ccc(C(=O)O)cc3)nc2/C=C/c2ccc(O)c(OC)c2)ccc1O,+
C[C@@]12C[C@]3(O)O[C@H](O1)[C@]1(COC(=O)c4ccccc4)[C@H]3C[C@@]12O[C@@H]1O[C@H](COC(=O)c2ccccc2)[C@@H](O)[C@H](O)[C@H]1O,i
CCCn1c(=O)c2ccc(C(=O)NC(C)C)cc2n2c(=O)n(Cc3ccc(N4CCCC4=O)cc3)nc12,i
CCOc1ccc(N2C(=O)c3cc4sccc4n3CC2(C)C(=O)NC2CCCC(C)C2C)cc1 (centres undefined),i
